Measured values as given in PubChem BioAssay.
Several values for one entry are separate records, joined by “and”; a condition that tells them apart may be missing. Identical values can stand only once. Activity calls are given as the source filed them.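 Rule for the calls, unless noted: active = compound raises GLP1 secretion from the human gut endocrine cells, with no numeric limit stated; inactive = the rest.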

How the values were obtained:
[1] = P. berghei load reduction in hepatocytes – cell-based, HepG2, luciferase luminescence, HepG2 viability, primary screen (AID 624349; in the data active = parasite load remaining mostly below about 12%, no sharp cut-off; inactive = mostly above about 10%;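 note: 100% = mean of DMSO negative control wells on the same plate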); conditions: P. berghei liver stage in HepG2, luciferase luminescence, concentration not given here; parasite load remaining: stronger effect = lower value; viability: measured here: HepG2 viability without parasites
[2] = Wnt pathway potentiators raising nuclear beta-catenin – imaging, WNT3A-conditioned medium, mouse C2C12, NPC library, primary screen (AID 1117326; in the data active = nuclear beta-catenin stimulation mostly above about 4.2%, no sharp cut-off; inactive = mostly below about 10%); conditions: stronger effect = higher value
[3] = stimulators of insulin release from INS-1E, primary screen, cell-based, 5 mM glucose, NPC library (AID 1117329;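 active = compound raises insulin release from rat beta cells at 5 mM glucose, no numeric limit stated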); conditions: rat INS-1E insulin secretion, at 10 µM, stronger effect = higher value
[4] = growth inhibition of GSK3B-pretreated HCT116 cells – cell-based, CellTiter-Glo, 0.2 to 20 µM (AID 1117336;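 active = compounds lowering colon cancer cell viability after pretreatment blocking the GSK3B kinase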); conditions: HCT116 viability after GSK3B inhibitor, at 20 µM, stronger effect = higher value
[5] = inhibition of endothelial tube formation, primary screen, imaging, VEGF stimulated, CD31 staining, tube area, NPC library (AID 1117340;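 active = compound that reduces growth-factor-driven endothelial tube area in a mixed cell culture, no cutoff stated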); conditions: VEGF-stimulated ADSC/ECFC co-culture, at 10 µM, stronger effect = higher value
[6] = GLP1 release stimulators, primary, NCI-H716, NPC library (AID 1117341); conditions: NCI-H716 cells, at 10 µM, stronger effect = higher value
[7] = HCT116 colon cancer cell growth inhibition, primary screen, CellTiter-Glo luminescence, NPC library (AID 1117342;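 active = compounds that lower survival of HCT116 colon cancer cells in the luminescence readout, no numeric limit stated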); conditions: at 20 µM (top of the series)
[8] = reduced SW480 viability measured with CellTiter-Glo, NPC library, primary (AID 1117343;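 active = compounds that lower viability of the colon cancer cells in the luminescence readout, with no numeric limit stated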); conditions: CellTiter-Glo luminescence; at 20 µM (top of the series) unless noted
[9] = NPC library primary testing for decreased DLD-1 cell viability via CellTiter-Glo (AID 1117346;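 active = compounds that lower survival of DLD-1 colon cancer cells in the luminescence readout, no cutoff given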); conditions: DLD-1 viability, CellTiter-Glo luminescence; at 20 µM (top of the series)
[10] = EMT-state selective cytotoxicity in co-culture – imaging, PC-3E GFP, TEM4-18 mCherry, primary screen (AID 1345086;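 active = compounds killing one labelled cell type while sparing the other, by normalised counts and ratio limits, not self-fluorescent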;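 for all read-outs here: cells exposed to compound for 72 h before imaging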;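 for red/green cell ratio (normalised): normalised mesenchymal count divided by normalised epithelial count so high means epithelial killing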); conditions: PC-3E GFP / TEM4-18 mCherry co-culture, imaging cell counts, at 1 µM; for red/green cell ratio (normalised): actives lie on both sides, counts scaled to control wells, 1 = unselective
[11] = MELAS cybrid and Rieske KO viability enhancers – cell-based, MELAS cybrids, Rieske KO mouse fibroblasts, CellTiter-Glo, primary screen (AID 1508586;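 active = mean z-score across replicates of 1.96 or higher in either the MELAS or the Rieske mutant cell line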;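 note: z relative to plate mean and SD of compound and empty wells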); conditions: low glucose
[12] = molecular target: NAD(+) hydrolase SARM1 (Homo sapiens) (UniProt Q6SZW1); assay: blocking NAD cleavage by SARM1 SAM-TIR – cell lysate, NAD-Glo luminescence (AID 1508614;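 active = compound whose remaining NAD level is above about 45 nM, limit read from the data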;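 note: higher remaining NAD means stronger inhibition of SARM1 NADase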); conditions: SAM-TIR HEK293T lysate NADase, at 1 µM, stronger effect = higher value
Sequence of NAD(+) hydrolase SARM1 (Homo sapiens) (Q6SZW1 whole entry, looked up): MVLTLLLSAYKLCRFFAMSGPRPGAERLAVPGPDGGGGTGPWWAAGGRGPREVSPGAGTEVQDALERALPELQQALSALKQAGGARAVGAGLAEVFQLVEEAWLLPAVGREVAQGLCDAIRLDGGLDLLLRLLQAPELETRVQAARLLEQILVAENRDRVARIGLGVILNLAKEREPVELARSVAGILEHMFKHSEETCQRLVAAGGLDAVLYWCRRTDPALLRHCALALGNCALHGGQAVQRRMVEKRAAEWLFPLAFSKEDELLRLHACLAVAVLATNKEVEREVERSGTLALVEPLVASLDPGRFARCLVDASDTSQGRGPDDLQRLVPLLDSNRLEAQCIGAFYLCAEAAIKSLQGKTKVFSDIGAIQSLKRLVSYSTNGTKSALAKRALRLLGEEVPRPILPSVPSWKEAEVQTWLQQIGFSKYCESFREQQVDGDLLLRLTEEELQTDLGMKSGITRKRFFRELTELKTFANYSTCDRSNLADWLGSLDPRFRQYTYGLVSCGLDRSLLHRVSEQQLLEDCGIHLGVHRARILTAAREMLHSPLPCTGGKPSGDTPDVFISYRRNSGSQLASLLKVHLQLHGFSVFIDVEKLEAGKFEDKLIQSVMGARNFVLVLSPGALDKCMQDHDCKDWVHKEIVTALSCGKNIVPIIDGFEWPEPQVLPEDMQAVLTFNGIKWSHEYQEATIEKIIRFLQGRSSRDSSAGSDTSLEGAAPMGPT

[13] = galactose survival enhancers in mitochondrial complex I cybrids – cell-based, galactose medium, ATP luminescence, primary screen (AID 1645843;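 active = z-score of at least 1.8 in each of two replicates, scored against plate mean and spread of sample wells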;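 note: positive z means more ATP and so rescue of galactose-driven cybrid death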); conditions: complex I mutant cybrid cells, 72 h, stronger effect = higher value
[14] = viability loss with induced miR-34 in A549 – imaging, A549 dox-inducible miR-34, nuclei and caspase counts, primary screen (AID 1347080;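 active = compounds whose cell count with miR-34 switched on is under 0.7 times the count with it off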); conditions: A549 miR-34 inducible, Hoechst nuclei count, 48 h
[15] = measured here: epithelial PC-3E GFP cell survival
[16] = measured here: mesenchymal TEM4-18 mCherry cell survival
[17] = MELAS cybrid survival, CellTiter-Glo 48 h, stronger effect = higher value
[18] = Rieske KO mouse fibroblast survival, CellTiter-Glo 72 h

CC(O)(P(=O)(O)O)P(=O)(O)O
parasite load remaining [1]: 84.2% (inactive) and 72.4% (inactive) and 27.7% (inactive)
viability [1]: 97.4% and 110% and 90%
nuclear beta-catenin stimulation ([2]; at 10 µM): 3.1% (inactive)
nuclear beta-catenin stimulation ([2]; stimulation, at 2 µM): 1.7%
insulin secretion stimulation [3]: 0.9% (inactive)
viability decrease [4]: 12.5% (inactive)
tube area decrease [5]: 8.2% (inactive)
GLP1 secretion stimulation [6]: 1.6% (inactive)
inhibition of viability [7]: 9.4% (inactive)
viability decrease (inhibition) [8]: 2.7% (inactive)
viability decrease (inhibition) [9]: 9.1% (inactive)
red/green cell ratio (normalised) [10]: 0.95 (inactive)
normalised cell number [10, 15]: 1.05
normalised cell number [10, 16]: 1
z-score [11, 17]: -0.62 (inactive) and 0.631 (inactive)
z-score [11, 18]: -0.885 and -0.197
remaining NAD [12]: 10 nM (inactive)
z-score [13]: -2.15 (inactive) and 0.43 (inactive)

Cc1c(F)c(N2CCNC(C)C2)cc2c1c(=O)c(C(=O)O)cn2C1CC1 (stereo not drawn)
nuclear beta-catenin stimulation ([2]; at 10 µM): 0.7% (inactive)
nuclear beta-catenin stimulation ([2]; stimulation, at 2 µM): -0.2%
insulin secretion stimulation [3]: 1.15% (inactive)
viability decrease [4]: 57.3% (active)
tube area decrease [5]: -1% (inactive)
GLP1 secretion stimulation [6]: -0.4% (inactive)
inhibition of viability [7]: 39.5% (inactive)
viability decrease (inhibition) [8]: 0% (inactive)
viability decrease (inhibition) [9]: -10.1% (inactive)
red/green cell ratio (normalised) [10]: 1 (inactive)
normalised cell number [10, 15]: 1.13
normalised cell number [10, 16]: 1.12
z-score [11, 17]: 0.28 (inactive)
z-score [11, 18]: -0.0779

C[C@@]12C(=O)OC(=O)[C@]1(C)C1CCC2O1
nuclear beta-catenin stimulation ([2]; at 10 µM): -1.7% (active)
nuclear beta-catenin stimulation ([2]; stimulation, at 2 µM): 49.7%
insulin secretion stimulation [3]: 2.3% (inactive)
viability decrease [4]: 83.1% (active)
tube area decrease [5]: 111% (active)
GLP1 secretion stimulation [6]: 20.1% (active)
inhibition of viability [7]: 73% (active)
viability decrease (inhibition) [8]: 112% (active)
viability decrease (inhibition) [9]: 91% (active)
red/green cell ratio (normalised) [10]: 0.98 (inactive)
normalised cell number [10, 15]: 1.02
normalised cell number [10, 16]: 1.01

CC(C)=CCC/C(C)=C/CO
parasite load remaining [1]: 123% (inactive)
viability [1]: 71.1%
nuclear beta-catenin stimulation ([2]; at 10 µM): -0.1% (inactive)
nuclear beta-catenin stimulation ([2]; stimulation, at 2 µM): 3%
insulin secretion stimulation [3]: 0.7% (inactive)
viability decrease [4]: -10.3% (inactive)
tube area decrease [5]: 12.4% (inactive)
GLP1 secretion stimulation [6]: -1.8% (inactive)
inhibition of viability [7]: 1.77% (inactive)
viability decrease (inhibition) [8]: -1.7% (inactive)
viability decrease (inhibition) [9]: -8.2% (inactive)
red/green cell ratio (normalised) [10]: 0.92 (inactive)
normalised cell number [10, 15]: 1.13
normalised cell number [10, 16]: 1.03

O=C1OC2(c3ccc(O)cc3Oc3cc(O)ccc32)c2ccccc21
parasite load remaining [1]: 58.1% (inactive)
viability [1]: 92.3%
nuclear beta-catenin stimulation ([2]; at 10 µM): -0.4% (inactive)
nuclear beta-catenin stimulation ([2]; stimulation, at 2 µM): 3.4%
insulin secretion stimulation [3]: 3.7% (inactive)
viability decrease [4]: 6.1% (inactive)
tube area decrease [5]: 15.8% (inactive)
GLP1 secretion stimulation [6]: -2.3% (inactive)
inhibition of viability [7]: 9.8% (inactive)
viability decrease (inhibition) [8]: 16% (inactive)
viability decrease (inhibition) [9]: -11.6% (inactive)
red/green cell ratio (normalised) [10]: 1.43 (inactive)
normalised cell number [10, 15]: 1.11
normalised cell number [10, 16]: 1.6
fold change ([14]; stronger effect = lower value, cell number ratio, induced over uninduced): 0.894 (inactive)
fold change ([14]; measured here: relative caspase fold change +Dox/-Dox): 5.09
cell count ([14]; measured here: total cells with miR-34 induction, stronger effect = lower value): 11200
cell count ([14]; measured here: total cells without miR-34 induction): 12500
remaining NAD [12]: 10 nM (inactive)

Cc1cc(C(C#N)c2ccc(Cl)cc2)c(Cl)cc1NC(=O)c1cc(I)cc(I)c1O (stereo not drawn)
parasite load remaining [1]: 10.9% (inactive)
viability [1]: 94.5%
nuclear beta-catenin stimulation ([2]; at 10 µM): 2.4% (inactive)
nuclear beta-catenin stimulation ([2]; stimulation, at 2 µM): 1.5%
insulin secretion stimulation [3]: -0.6% (inactive)
viability decrease [4]: 120% (active)
tube area decrease [5]: 111% (active)
GLP1 secretion stimulation [6]: 14.4% (inactive)
inhibition of viability [7]: 125% (active)
viability decrease (inhibition) [8]: 163% (active)
viability decrease (inhibition) [9]: 101% (active)
red/green cell ratio (normalised) [10]: 0.8 (inactive)
normalised cell number [10, 15]: 1.27
normalised cell number [10, 16]: 1.02
remaining NAD [12]: 10 nM (inactive)
z-score [13]: 0.12 (inactive)
